# Several values for one entry are separate records, joined by “and”; a condition that tells them apart may be missing. Identical values can stand only once. Some compounds were tested as several samples or in several runs, with calls that do not always agree. Activity calls are given as the source filed them. The calls were made as follows: active = hit-call score of the fitted dose curve at least 0.9, where 1 is the maximum; inactive = score below 0.9.
# Read-out: Vascular cell adhesion molecule 1 (VCAM1), VCAM1 (gene 7412)
# Test: BSK_LPS_VCAM1: BioMAP Diversity Plus: LPS Assay for Vascular cell adhesion molecule 1 (VCAM1) Biomarker Activity (AID 2283086)
# Conditions: primary human HUVEC with PBMC; actives raise or lower the signal
# Procedure, shortened: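 VCAM-1 quantified by ELISA in an LPS-activated co-culture of human endothelial cells and peripheral blood mononuclear cells, read 24 h post-treatment. Fitted in both directions versus DMSO; parallel SRB staining flags overt cytotoxicity.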
SMILES,outcome,AC50
O=C(Oc1ccc(Br)cc1)N1CCN2CCC1CC2,inactive,
ClC1=C(Cl)[C@]2(Cl)[C@H]3[C@H]([C@@H]4C=C[C@H]3C4)[C@@]1(Cl)C2(Cl)Cl,,29.8 µM (active)
CCCCCCCCCCCCCN1CC(C)OC(C)C1 (configuration not stated),inactive,
CN(C)c1ccc(C(=O)c2ccc(N(C)C)cc2)cc1,,14.4 µM (active)
Cc1ccc([N+](=O)[O-])cc1,inactive,
CN(C)[C@@H]1C(=O)C(C(N)=O)=C(O)[C@@]2(O)C(=O)C3=C(O)c4c(O)cccc4[C@@](C)(O)[C@H]3C[C@@H]12,inactive,
C[C@]12C=CC3=C4CCC(=O)C=C4CC[C@H]3[C@@H]1CC[C@@H]2O,,10.3 µM (active)
O=[N+]([O-])C(Br)(CO)CO,,30.1 µM (active)
O=Cc1ccco1,inactive,
c1ccc(N=Nc2ccccc2)cc1,inactive,
Cn1cc(-c2ccccc2)c(=O)c(-c2cccc(C(F)(F)F)c2)c1,inactive,
CCOc1cccc(C2(N3CCN(c4ccccc4)CC3)CCC(C)CC2)c1 (configuration not stated),inactive,
[O-][Cl+]O,inactive,
CCN(CC)N=O,inactive,
CCCSC(=O)N(CCC)CCC,inactive,
CC(C)(O)c1cnn2c(-c3ccc(F)c(-c4c(F)cccc4C#N)c3)cnc2n1,,20 µM (active)
c1ccc(NNc2ccccc2)cc1,inactive,
Clc1ccc(Cl)c(Cl)c1,inactive,
CC(C)COC(=O)c1ccccc1C(=O)OCC(C)C,,20 µM (active)
CN(C)C(=O)Nc1ccc(Cl)cc1,inactive,
[As]#[In],inactive,
COP(=S)(OC)SCN1C(=O)c2ccccc2C1=O,inactive,
N#CC(Br)(Br)C(N)=O,inactive,
C=CCc1ccc2c(c1)OCO2,inactive,
COC(=O)c1ccccc1N,inactive,
CCNS(=O)(=O)C(F)(F)C(F)(F)C(F)(F)C(F)(F)C(F)(F)C(F)(F)C(F)(F)C(F)(F)F,inactive,30 µM (active)
CCC12COCN1COC2,inactive,

# Read-out: CD38, CD38 (gene 952)
# Test: BSK_SAg_CD38: BioMAP Diversity Plus: SAg Assay for CD38 Biomarker Activity (AID 2283087)
# Conditions: primary human HUVEC with PBMC; actives raise or lower the signal
# Procedure, shortened: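 CD38 quantified by ELISA (fluorescence) in a superantigen-activated endothelial cell–PBMC co-culture at 24 h post-dose. Activity fitted in both directions relative to DMSO; parallel SRB and Alamar Blue cytotoxicity read-outs.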
SMILES,outcome,AC50
O=C(Oc1ccc(Br)cc1)N1CCN2CCC1CC2,inactive,
ClC1=C(Cl)[C@]2(Cl)[C@H]3[C@H]([C@@H]4C=C[C@H]3C4)[C@@]1(Cl)C2(Cl)Cl,,16.8 µM (active)
CCCCCCCCCCCCCN1CC(C)OC(C)C1 (configuration not stated),inactive,
CN(C)c1ccc(C(=O)c2ccc(N(C)C)cc2)cc1,,20 µM (active)
Cc1ccc([N+](=O)[O-])cc1,inactive,
CN(C)[C@@H]1C(=O)C(C(N)=O)=C(O)[C@@]2(O)C(=O)C3=C(O)c4c(O)cccc4[C@@](C)(O)[C@H]3C[C@@H]12,inactive,
C[C@]12C=CC3=C4CCC(=O)C=C4CC[C@H]3[C@@H]1CC[C@@H]2O,,4.63 µM (active)
O=[N+]([O-])C(Br)(CO)CO,,31.3 µM (active)
O=Cc1ccco1,inactive,
c1ccc(N=Nc2ccccc2)cc1,inactive,
Cn1cc(-c2ccccc2)c(=O)c(-c2cccc(C(F)(F)F)c2)c1,inactive,
CCOc1cccc(C2(N3CCN(c4ccccc4)CC3)CCC(C)CC2)c1 (configuration not stated),inactive,
[O-][Cl+]O,inactive,
CCN(CC)N=O,inactive,
CCCSC(=O)N(CCC)CCC,inactive,
CC(C)(O)c1cnn2c(-c3ccc(F)c(-c4c(F)cccc4C#N)c3)cnc2n1,inactive,
c1ccc(NNc2ccccc2)cc1,inactive,
Clc1ccc(Cl)c(Cl)c1,inactive,
CC(C)COC(=O)c1ccccc1C(=O)OCC(C)C,inactive,
CN(C)C(=O)Nc1ccc(Cl)cc1,inactive,
[As]#[In],inactive,
COP(=S)(OC)SCN1C(=O)c2ccccc2C1=O,inactive,
N#CC(Br)(Br)C(N)=O,inactive,
C=CCc1ccc2c(c1)OCO2,inactive,
COC(=O)c1ccccc1N,inactive,
CCNS(=O)(=O)C(F)(F)C(F)(F)C(F)(F)C(F)(F)C(F)(F)C(F)(F)C(F)(F)C(F)(F)F,,19.3 µM (active) and 48.6 µM (active) and 30 µM (active)
CCC12COCN1COC2,inactive,

# Read-out: CD40, CD40 (gene 958)
# Test: BSK_SAg_CD40: BioMAP Diversity Plus: SAg Assay for CD40 Biomarker Activity (AID 2283088)
# Conditions: primary human HUVEC with PBMC; actives raise or lower the signal
# Procedure, shortened: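 HUVEC/PBMC co-culture, 24 h post-dose; CD40 by ELISA, fluorescence intensity; bidirectional fit vs DMSO negative control.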
SMILES,outcome,AC50
O=C(Oc1ccc(Br)cc1)N1CCN2CCC1CC2,inactive,
ClC1=C(Cl)[C@]2(Cl)[C@H]3[C@H]([C@@H]4C=C[C@H]3C4)[C@@]1(Cl)C2(Cl)Cl,,27.9 µM (active)
CCCCCCCCCCCCCN1CC(C)OC(C)C1 (configuration not stated),inactive,
CN(C)c1ccc(C(=O)c2ccc(N(C)C)cc2)cc1,inactive,
Cc1ccc([N+](=O)[O-])cc1,inactive,
CN(C)[C@@H]1C(=O)C(C(N)=O)=C(O)[C@@]2(O)C(=O)C3=C(O)c4c(O)cccc4[C@@](C)(O)[C@H]3C[C@@H]12,inactive,
C[C@]12C=CC3=C4CCC(=O)C=C4CC[C@H]3[C@@H]1CC[C@@H]2O,,9.73 µM (active)
O=[N+]([O-])C(Br)(CO)CO,,28.1 µM (active)
O=Cc1ccco1,inactive,
c1ccc(N=Nc2ccccc2)cc1,inactive,
Cn1cc(-c2ccccc2)c(=O)c(-c2cccc(C(F)(F)F)c2)c1,inactive,
CCOc1cccc(C2(N3CCN(c4ccccc4)CC3)CCC(C)CC2)c1 (configuration not stated),inactive,
[O-][Cl+]O,inactive,
CCN(CC)N=O,inactive,
CCCSC(=O)N(CCC)CCC,inactive,
CC(C)(O)c1cnn2c(-c3ccc(F)c(-c4c(F)cccc4C#N)c3)cnc2n1,,20 µM (active)
c1ccc(NNc2ccccc2)cc1,inactive,
Clc1ccc(Cl)c(Cl)c1,inactive,
CC(C)COC(=O)c1ccccc1C(=O)OCC(C)C,inactive,
CN(C)C(=O)Nc1ccc(Cl)cc1,inactive,
[As]#[In],inactive,
COP(=S)(OC)SCN1C(=O)c2ccccc2C1=O,inactive,
N#CC(Br)(Br)C(N)=O,inactive,
C=CCc1ccc2c(c1)OCO2,inactive,
COC(=O)c1ccccc1N,inactive,
CCNS(=O)(=O)C(F)(F)C(F)(F)C(F)(F)C(F)(F)C(F)(F)C(F)(F)C(F)(F)C(F)(F)F,,12.2 µM (active) and 36.6 µM (active) and 30.4 µM (active)
CCC12COCN1COC2,inactive,

# Source: PubChem BioAssay (EPA / NIEHS)
